Among all 52,000 compounds or so, about 1,700 (3.3%) were called active. Shown is part of a subset that was picked to be rich in actives. Values without a mark were called inactive. Rule as the data show it: active = survival mostly below about 52% (no sharp cut-off); inactive = mostly above about 56%.
System: Wild type
Test: S. aureus survival, RN4220 and DeltatarO strains – OD600, teichoic acid synthesis inhibitors, primary screen (AID 463173)
Settings: S. aureus RN4220 wild type/DeltatarO growth, OD600, 18 h, stronger effect = lower value, screened at 18.75 µg/mL (by protocol)

Row | SMILES | survival
1 | COc1cccc(NS(=O)(=O)c2ccc3[nH]cc(C(=O)NCCc4ccc(C)cc4)c(=O)c3c2)c1 | 124%
2 | Cc1oc2ncnc(N3CCOCC3)c2c1C(=O)NCCc1ccccc1 | 85%
3 | c1ccc(C(c2ccccc2)N2CCN(Cc3nnnn3Cc3ccc4c(c3)OCO4)CC2)cc1 | 105%
4 | Cc1ccc(CNC(=O)c2ccc3c(O)c(S(=O)(=O)c4ccccc4)c(=O)[nH]c3c2)cc1 | 83%
5 | CC(C)c1ccc(/C=C(\C#N)c2nc(-c3ccc(O)cc3)cs2)cc1 | 0% (active)
6 | CCc1nnc2c(N3CCN(c4cc(Cl)ccc4C)CC3)nc3ccccc3n12 | -6% (active)
7 | Cc1cccc(OCC(=O)N(Cc2cccc(Cl)c2)Cc2ccco2)c1C | 85%
8 | COc1ccc(S(=O)(=O)n2nc(C)c(S(=O)(=O)N3CCC(C)CC3)c2C)cc1OC | 81%
9 | CCOc1ccccc1NC(=O)CSc1c(C)cnc2c1c(=O)n(C)c(=O)n2C | 67%
10 | CC(C)(C)c1ccc(C(=O)NC2(C(F)(F)F)NC(=O)N(CCc3ccccc3)C2=O)cc1 (stereo not drawn) | 43%
11 | OCCCn1c(-c2ccc(F)cc2)csc1=Nc1ccc(F)cc1 | 9% (active)
12 | CSc1ccc(CCNC(=O)c2csc3c2CCCCC3)cc1 | 69%
13 | COc1cc(OC)cc(C(=O)N2CCC(c3ccncc3)CC2)c1 | 69%
14 | Cc1ncc(CO)c2c1Oc1nc(-c3ccc(Cl)cc3)nc(SCC(=O)N3CCCCC3)c1C2 | 79%
15 | O=C(Nc1ccc(OC(F)(F)F)cc1)c1noc2c1CCCC2 | 86%
16 | CCOc1ccc(C(=O)c2cnc3ccc(Cl)cc3c2S(=O)(=O)c2ccc(C)cc2)cc1 | 86%
17 | Cc1cccc(N2CCN(C(=O)c3cnc4c(C)cccn4c3=O)CC2C)c1 (stereo not drawn) | 0% (active)
18 | Nc1nc2nc(-c3ccccc3)cc(=O)n2[nH]1 | 59%
19 | Cc1ccc2c(c1)c1c3n2CCN(C(=O)CN2CCN(C(=O)c4ccco4)CC2)C3CCC1 (stereo not drawn) | 126%
20 | O=C(NCC(c1ccco1)S(=O)(=O)c1cccs1)c1ccc(C(F)(F)F)cc1 (stereo not drawn) | 83%
21 | COc1ccc(NC(=O)N2CCc3c([nH]c4ccc(OC)cc34)C2c2ccc(OC)cc2)cc1 (stereo not drawn) | 93%
22 | COc1ccccc1CCNC(=O)C(C)Sc1nc(-c2ccccc2)cc(C(F)(F)F)n1 (stereo not drawn) | 53%
23 | CC1CCCCN1c1c(S(=O)(=O)c2ccc(Cl)cc2)cnc2ccccc12 (stereo not drawn) | 3% (active)
24 | Cn1c(-c2ccc(NC(=O)c3ccccc3)cc2)n[nH]c1=S | 113%

Row | SMILES | survival
25 | CC1=C(C(=O)OCc2ccc(C)cc2)C(c2ccccc2F)CC(=O)N1 (stereo not drawn) | 115%
26 | C=CCn1c(=O)[nH]c(=O)n(CC=C)c1=O | 111%
27 | COc1cccc(N2CC(NC(=O)COc3ccc4ccccc4c3)CC2=O)c1 (stereo not drawn) | 94%
28 | CCCSc1nc(=O)c2c(n1C)NC(=O)CC2c1cccc(F)c1F (stereo not drawn) | 82%
29 | COC(=O)c1sc(-c2ccccc2)cc1NC(=O)Nc1ccc(Cl)cc1 | 4% (active)
30 | COc1ccc(NC(=O)N(Cc2ccco2)C2CCN(C(C)=O)CC2)c(OC)c1 | 85%
31 | COc1ccc(OC)c(CNC(=O)C2CCN(S(=O)(=O)c3cn(C)cn3)CC2)c1 | 82%
32 | CCOc1ccc(OCC)c(NC(=O)c2cnc3c(-c4ccccc4)c(C)nn3c2C)c1 | 63%
33 | O=C(/C=C/c1cn(CC(O)CN2CCCCCC2)c2ccccc12)c1ccccc1 (stereo not drawn) | 67%
34 | Cc1cccc(NCc2nc3ccccc3n2CCOc2ccccc2C)c1 | -18% (active)
35 | CC(=O)N1CCCc2cc(S(=O)(=O)N(Cc3ccccc3)C(C)C)ccc21 | 73%
36 | CN(Cc1ccccc1)C(=O)CSc1c2c(nc3ccc(Cl)cc13)CCCC2 | 0% (active)
37 | COc1cccc(CNC(=O)c2ccc3oc(=O)n(Cc4ccccc4)c3c2)c1 | -3% (active)
38 | CCOc1cc(S(=O)(=O)NC2CC2)c(OCC)cc1-n1cnnn1 | 102%
39 | Cc1c(C(=O)Nc2ccc(F)c(Cl)c2)sc2nc3n(c(=O)c12)CCC3 | 81%
40 | COc1ccc(OC)c(CNS(=O)(=O)c2ccc(-c3cc(C(F)(F)F)on3)s2)c1 | -6% (active)
41 | c1ccc(-c2nc3cc(Cc4ccc5oc(-c6ccccn6)nc5c4)ccc3o2)nc1 | 113%
42 | CCOC(=O)c1nnn(-c2nn3nnnc3c3ccccc23)c1C | 101%
43 | O=C(CCSCc1cccc(Cl)c1)NCCc1ccc(Cl)cc1 | 67%
44 | Nc1nn(-c2ccccc2)nc1C(=O)OCc1c(F)cccc1Cl | 61%
45 | CCOc1ccccc1C(=O)N1CCc2cc(OC)c(OC)cc2C1COc1ccc2c(C)cc(=O)oc2c1 (stereo not drawn) | 76%
46 | COc1ccc(CNC(=O)Cc2ccc(NC(=O)N3CCSc4ncccc43)cc2)cc1OC | 75%
47 | Cc1ccc2c(c1)NC(=O)C(CC(=O)Nc1cc(Cl)ccc1C)O2 (stereo not drawn) | 77%
48 | Cc1ccc(C2c3c(-c4ccccc4O)n[nH]c3C(=O)N2CCc2ccccc2)cc1 (stereo not drawn) | 58%
